Pf growth 48h – inhibits P. falciparum growth in the first generation, 48 h. Potency, µM (highest dose often 28.7 µM), for the others: at the top dose activity change, negative = inhibition, usual class: inhibitors. 5.9% of 310,000 active. P. falciparum luciferase growth in erythrocytes, 48 h; note: % is set by controls: 0 for no effect and ±100 for the full control effect
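Erythrocytes infected with P. falciparum carrying an integrated firefly luciferase reporter (2% hematocrit, 0.1% parasitemia final) were exposed to compounds in RPMI 1640 with 0.5% Albumax at 37 C, 5% CO2. Growth inhibition was scored as reduced luminescence.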
Pf growth 96h – P. falciparum growth inhibition at 96 hours; P. falciparum luciferase reporter growth, 96 h; Potency, µM (top dose mostly 28.7 µM), without a hit: top-dose activity change, negative = inhibition, hits mostly inhibitors; 6.9% of 320,000 active; AID 504834; note: % is set by controls: 0 for no effect and ±100 for the full control effect
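Readout is luminescence from an integrated firefly luciferase in P. falciparum. Red cells, 2% hematocrit and 0.05% parasitemia final, were cultured with compound through two parasite generations (96 hours) at 37 C, 5% CO2.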
Sm TGR block – S. mansoni TGR enzyme inhibition; Q962Y6; purified TGR, DTNB reduction, TNB absorbance 405 nm; Potency, µM (doses to about 114 µM), inactives show top-dose activity change, negative = inhibition, actives largely listed as inhibitors; 3% of 360,000 active; note: % is set by controls: 0 for no effect and ±100 for the full control effect; nearly all actives have a fitted effect of over 60% in size
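First, TGR (20 nM dispensed) and NADPH were mixed with compound. Second, a 15 min room-temperature incubation followed. Third, further NADPH and then DTNB were added to start the reaction. Finally, TNB absorbance was monitored kinetically.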
SARS PLP yeast – blocks SARS-CoV papain-like protease in a yeast assay; S. cerevisiae expressing SARS-CoV PLpro, growth rescue; Potency, µM (highest dose often 32.9 µM), without a hit: top-dose activity, positive = growth rescue, actives largely listed as activators; 0.19% of 330,000 active; AID 485353; calls by dose curve; note: 0% is about no effect; nearly all actives have a fitted effect of over 55% in size
* marks the source's active call; other numbers are inactive results; ? = inconclusive; · = not tested or not shown. Rows were chosen to be rich in hits. Some 12% of all compounds tested hit in one or more screens of this group. Unless noted, calls come from the whole dose curve; as a rule, active = well fitted curve in the direction sought with a large enough effect; inconclusive = small, poorly fitted or top-dose-only effect, or another doubt; inactive = no such curve, though single readings can be large; an effect the other way counts as inactive or inconclusive. Potency is the fitted concentration of half-maximal effect.

SMILES | Pf growth 48h | Pf growth 96h | Sm TGR block | SARS PLP yeast
CC1(C)CC(=O)CC(C)(C)N1OC(=O)c1ccco1 | · | 17% | -4% | 1%
CC(=O)Nc1cc2c(cc1NC(=O)Cn1nc(-c3ccccc3F)ccc1=O)OCCO2 | ? | 39% | 45µM* | 3%
Nc1nonc1-n1nnc(C(=O)N/N=C/c2ccccc2Cl)c1-c1ccccc1 | 8% | 64% | 7% | -1%
CCOc1ccccc1OCCCC(=O)Nc1cccc(-n2cnnn2)c1C | -16% | -26% | 4% | 4%
CC(=O)c1ccc(N(C(=O)c2ccco2)C(C(=O)NC2CCCC2)c2cccs2)cc1 (centres undefined) | ? | ? | -16% | 1%
Cn1c(C(=O)N2CCN(Cc3ccc4c(c3)OCO4)CC2)cc2c(=O)n(C)c3ccccc3c21 | · | 1.9µM* | -3% | 3%
CC1=C(C(=O)OC(C)C)C(c2ccccc2)NC(=O)N1C (centres undefined) | -4% | 9.3µM* | -6% | 0%
N=C(N)SCc1ccc(Cl)cc1Cl | ? | 10µM* | -4% | 9%
CN(c1ccccc1)S(=O)(=O)c1cccc(NC(=O)CN2CCc3ccccc3C2)c1 | -21% | 10µM* | 8% | -9%
CCCOC(=O)c1ccc(Oc2coc3c(CN(CC)CC)c(O)ccc3c2=O)cc1 | ? | 12µM* | 0% | -8%
CN(CCCCOc1ccc(F)cc1)Cc1ccccc1 | 45% | ? | 1% | 1%
COc1cc(C)cc(C(=O)O)c1C1=C(O)c2cccc(O)c2C(=O)C1=O | 3% | 21% | -31% | 0%
COc1ccccc1N1CCN(C2CCN(C(=O)c3cccc(F)c3)CC2)CC1 | -15% | 13µM* | -4% | 11%
O=C(CSc1nnc(NC(=O)c2ccccc2[N+](=O)[O-])s1)NCC1CCCO1 (centres undefined) | 21% | 13µM* | -7% | 6%
C/C(=N\NC(=S)NC1CCCCC1)c1ccc(Cl)c(Cl)c1 | 2.3µM* | 4.1µM* | -7% | -1%
CCOC(=O)c1ccc(N2C(=O)CC(NC3CCN(C(=O)c4ccc(F)cc4)CC3)C2=O)cc1 (centres undefined) | 3% | · | 50µM* | -29%
CCN1C(=O)c2ccccc2S(=O)c2ccc(C(=O)N3CCN(c4cc(Cl)ccc4C)CC3)cc21 (centres undefined) | · | · | -5% | ·
Cc1ccc(NC(=O)O/N=C/c2ccc(F)cc2)cc1 | 40% | 5.9µM* | -8% | -7%
COc1ccc(N(C(=O)Cc2cccs2)C(C(=O)NC2CCCC2)c2ccncc2)cc1OC (centres undefined) | -14% | ? | -3% | 2%
CC(=O)n1cc([C@H]2C=C(C(=O)N3CCN(Cc4ccc5c(c4)OCO5)CC3)O[C@@H](OCc3ccc(CO)cc3)C2)c2ccccc21 | 4.7µM* | 3.3µM* | -11% | 0%
O=c1c2ccccc2c(-c2ccccc2)nn1-c1cc(Cl)ccc1[N+](=O)[O-] | 8.3µM* | ? | -17% | 1%
CC(=O)c1ccccc1NC(=O)COC(=O)c1cc[n+]([O-])cc1 | · | · | · | 6%
COc1ccc(NC(=O)c2oc3ccccc3c2NC(=O)COc2ccc(C(C)C)cc2)c(OC)c1 | · | · | 0% | ·
CN(Cc1cccnc1)C(=O)CC1C(=O)NCCN1Cc1ccc(-c2ccccc2)cc1 (centres undefined) | -22% | 58% | ? | 2%
CCOc1ccc(/C=N/NC(=S)Nc2c(C)cccc2C)cc1 | · | 2.6µM* | -7% | ?
SMILES | Pf growth 48h | Pf growth 96h | Sm TGR block | SARS PLP yeast
CCOc1ccc2cc(C#N)c(SCC(=O)N3CCC(C)CC3)nc2c1 | 9.3µM* | 29% | 2% | 1%
CCOc1ccccc1-n1c(CNc2ccc(F)cc2)nnc1SCC(=O)NCc1ccco1 | 12µM* | 5% | -26% | -11%
Cn1c(CSc2nc3ccccc3n2C)nc2ccccc21 | 28% | 14% | 12% | -5%
O=C(NCCn1cccn1)C1CCC(=O)N(CCc2ccccc2)C1 (centres undefined) | 6% | 13µM* | -28% | 2%
CN1c2ccc([N+](=O)[O-])cc2CC2(C(=O)NC(=O)NC2=O)C1c1ccccc1 (centres undefined) | ? | ? | -12% | 17%
O=C(NCCN1CCN(C(=O)NC2CCCCC2)CC1)NC1CCCCC1 | 24% | 13µM* | 3% | -2%
O=C(COC(=O)/C=C/c1cccc([N+](=O)[O-])c1)NCCCN1CCCC1=O | -3% | -6% | -3% | -7%
O=C(O)c1ccc(Cl)c(S(=O)(=O)Nc2ccc(OCc3ccccc3)cc2)c1 | 17% | 40% | -1% | 3%
COCCNc1nnc(SCC(=O)NC2CCCCC2)s1 | -15% | -25% | -4% | -2%
Fc1ccc(Nc2nc(Oc3ccccc3F)nc(N3CCCC3)n2)cc1 | 1.5µM* | · | -7% | -7%
COc1cc(-c2nc3c(c(C)nn3-c3ccccc3)c3cc(OC)c(OC)cc23)ccc1O | 2.9µM* | ? | 19% | -5%
C=C(C)c1cccc(C(C)(C)NC(=O)Nc2ccc(Cl)cn2)c1 | 9% | ? | -28% | -71%
Cc1cccc(C)c1NC(=O)CN(C)C(=O)c1ccccc1Cc1ccccc1 | ? | ? | -18% | 4%
O=C(NC(=S)Nc1cc(C(F)(F)F)ccc1N1CCOCC1)c1sc2ccccc2c1Cl | 2.1µM* | 3.3µM* | -4% | 2%
COc1ccccc1C(=O)Nc1cccc(OCc2cc(=O)n3c4c(sc3n2)CCCC4)c1 | · | · | 0% | ·
COc1ccc(Cl)cc1NC(=O)CSc1nnc(Cc2ccc(C)cc2)c(=O)[nH]1 | 6% | 1% | 4% | -2%
CCOC(=O)c1c(NC(=O)CN(CC)CC)sc2c1CCN(C(=O)OCC)C2 | 9.3µM* | 8.3µM* | 4% | 4%
CCOP(=O)(OCC)C(O)c1ccc(OC)c(OC)c1 (centres undefined) | -5% | -6% | -28% | -5%
CC(=O)NCC1COc2ccccc2O1 (centres undefined) | 8% | 0% | 0% | 0%
COc1ccc(NC(=O)Nc2ccc(Cc3ccncc3)cc2)cc1OC | ? | 5.2µM* | 9% | 2%
CC(=O)Nc1cccc(C(=O)OCC(=O)NCc2ccc(F)cc2)c1 | 13µM* | 33% | -4% | 0%
CC(Cc1c[nH]c2ccccc12)C(=O)O (centres undefined) | 20% | 47% | 4% | 2%
COc1ccc(C2CC(c3ccccc3)=NN2C(=O)COC(=O)/C=C/c2ccc(O)c(OC)c2)cc1 (centres undefined) | 15µM* | ? | -8% | -1%
CCc1ccc2nc(NC(=O)CSCc3c(C)noc3C)sc2c1 | 2% | 30% | -5% | 5%
C=CCn1c(=NC(=O)c2ccc(S(=O)(=O)N3CCCc4ccccc43)cc2)sc2cc(S(N)(=O)=O)ccc21 | 5.2µM* | 4.7µM* | 2% | 11%
OCCC1CN(Cc2nc3c(s2)CCCC3)CCN1Cc1ccccc1 (centres undefined) | ? | 4% | 35µM* | -1%

Screens: PubChem BioAssay, National Center for Advancing Translational Sciences (NCATS)
